NTR1 ag: agonists of human neurotensin receptor NTR1; P30989; NTR1-U2OS beta-arrestin-GFP spot imaging, agonist mode; activation, % at 20 µM; actives 0.17% (n = 330,000); AID 493036;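 active = activation at or above 40% of the spot to cytoplasm intensity ratio, with at least 20 cells analyzed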;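 also: 0% = DMSO without peptide and 100% = 100 nM NTR1 peptide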
Target sequence (P30989 whole entry, looked up): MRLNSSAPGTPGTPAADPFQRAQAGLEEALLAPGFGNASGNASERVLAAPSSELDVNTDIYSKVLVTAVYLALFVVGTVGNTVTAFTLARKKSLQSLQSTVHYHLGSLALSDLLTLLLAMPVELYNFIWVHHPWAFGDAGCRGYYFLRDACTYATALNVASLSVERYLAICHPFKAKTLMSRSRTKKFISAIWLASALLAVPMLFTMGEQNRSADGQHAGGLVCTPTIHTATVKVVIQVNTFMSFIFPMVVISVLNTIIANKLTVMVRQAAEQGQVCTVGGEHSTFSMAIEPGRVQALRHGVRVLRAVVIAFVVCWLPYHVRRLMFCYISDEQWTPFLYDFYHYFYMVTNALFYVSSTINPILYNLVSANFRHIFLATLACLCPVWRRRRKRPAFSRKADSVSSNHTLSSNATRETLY
Beta cell apopt: blocks beta cell apoptosis; INS-1E cytokine-induced death, ATP luminescence, 48 h; percent of positive-control rescue, neutral wells zero; protection from apoptosis, % (test concentration not listed); actives 0.8% (n = 300,000);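 active = Every replicate reaches about 75%, or at least half do and their mean reaches it too, limit read from the data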;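 also: 0% = cytokine-treated negative control wells and 100% = positive control rescue; higher means more ATP so stronger rescue from cytokine killing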
Mdm2-MdmX inh: disrupts the human Mdm2-MdmX interaction | SaOS-2 split-luciferase Mdm2/MdmX complementation, luminescence | AID 485346 | actives 3% (n = 330,000) | O15151+Q00987 | inhibition, % at 8 µM;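 active = inhibition of at least 50% at 8 µM in the primary screen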
Jurkat NFkB inh: inhibitors of the PMA/ionomycin-induced NF-kB reporter in Jurkat cells | actives 0.53% (n = 330,000) | PMA/ionomycin-induced NF-kB luciferase reporter, luminescence | inhibition, % at 4 µM | AID 435003; in the data active = inhibition above about 50%
A1 inh: inhibitors of the anti-apoptotic protein A1, read as caspase activation; MEF A1-2A-BIM cells, Caspase-Glo 3/7 luminescence, 3 h; percent of clofoctol response, vehicle zero; caspase activation, % (concentration not given with the values); actives 0.066% (n = 330,000); AID 2462;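 active = over half of replicate activation scores above 10%, or exactly half above 10 with the replicate mean above 10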
697 NFkB inh: inhibitors of the PMA/ionomycin-induced NF-kB reporter in 697 B cells; 697 B-cell NF-kB luciferase reporter, 16 h; inhibition, % at 4 µM; actives 0.33% (n = 330,000); AID 435022; in the data active = inhibition above about 35%
Mdm2-MdmX conf: confirmation of human Mdm2/MdmX interaction inhibitors | shares compounds with Mdm2-MdmX inh | Mdm2-MdmX binding, luminescent assay | inhibition, % at 8 µM | actives 55% (n = 10,000) | AID 489028; in the data active = inhibition above about 40%
Full FLuc ctr: counter-screen for Mdm2/MdmX inhibitors: full-length luciferase | shares compounds with Mdm2-MdmX inh | SaOS-2 full-length luciferase counterscreen, luminescence | inhibition, % at 8 µM | actives 77% (n = 6,200) | AID 504607;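 active = mean inhibition at 8 µM reaching about 37%, which flags the compound as non-specific, limit read from the data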;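 also: p53-null SaOS-2 cells with luciferase driven by a doxycycline-inducible promoter; compound on cells about two nights before reading with doxycycline added after day one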
* hit, by the source's call; ? = inconclusive; / = not tested or not shown. Rows were chosen to be rich in hits. Some 3.8% of all compounds tested hit in one or more screens of this group.

SMILES	NTR1 ag	Beta cell apopt	Mdm2-MdmX inh	Jurkat NFkB inh	A1 inh	697 NFkB inh	Mdm2-MdmX conf	Full FLuc ctr
O=C(/C=C/c1ccco1)NC(=S)Nc1cccc(-c2nc3ccccc3o2)c1	4.7	6.8	59.5*	38.9	-0.7	-33.5	53.0*	91.7*
CCN(CC)c1nc(Nc2ccccc2)nc(Oc2ccc(=O)n(C)n2)n1	0.3	3.2	63.5*	-4.8	-0.3	3.5	27.6	/
O=C1C=C(c2ccccc2)C(=O)N1Nc1ccccc1	16.3	/	21.9	6.0	-0.3	4.1	/	/
Oc1ccc(CN2CCCCC2)c2cccnc12	4.2	5.3	49.9	20.3	0.7	-19.5	/	/
CN(c1ccccc1)c1ccc(/C=C(\C#N)c2nnc3n2CCCCC3)cc1[N+](=O)[O-]	6.7	3.6	65.5*	-11.0	0.8	-51.8	33.5	/
Cc1ccccc1NC(=O)C(=O)NNC(=O)COc1ccc2ccccc2c1	3.0	-3.0	3.9	-2.4	-0.4	-1.7	/	/
Cn1c(N)c(C(=O)CSc2nn(-c3ccc(F)cc3)c(=S)s2)c(=O)n(C)c1=O	3.0	-6.9	38.4	23.3	-0.4	-36.7	/	/
Cc1cc(/C=C2\SC(=S)N(C)C2=O)c(C)n1-c1ccccc1O	-0.8	11.5	85.6*	-29.2	-3.6	-145.4	89.5*	108.2*
Cn1c(CNC(=O)CNC(=O)Cc2ccc(F)cc2)cc(=O)n(C)c1=O	-1.1	0.8	-2.5	9.4	?	3.1	/	/
O=C(CC1SC(N2CCCCC2)=NC1=O)Nc1ccc(C(=O)NCCc2ccc(F)cc2)cc1 (centres undefined)	2.3	-3.8	-1.7	-12.5	-0.4	-49.4	/	/
CCN1CCc2c(sc(NC(=O)c3ccc(S(=O)(=O)N4CCCC4)cc3)c2C(=O)NC)C1	-0.7	/	82.8*	17.3	0.0	4.6	21.9	/
CN(C(=O)C1CCCO1)C1CCS(=O)(=O)C1 (centres undefined)	0.1	/	20.0	14.6	-0.7	12.1	/	/
CCCn1c2ccccc2c2nnc(SC(CC)C(=O)Nc3sc4c(c3C#N)CCCC4)nc21 (centres undefined)	0.3	17.5	53.9*	-8.3	0.3	-28.7	23.1	/
Cc1cccc(C(=O)NNC2=C(C(=O)C(F)(F)F)CCC2)c1O	0.4	48.5	61.8*	6.4	-1.8	5.2	5.8	/
CC1(C)COC(/C=C/c2cccc([N+](=O)[O-])c2)=N1	0.0	-51.7	79.4*	8.7	-0.6	7.8	72.2*	39.1*
COc1ccc(-c2nn(-c3ccccc3)cc2/C=C2/SC(=S)N(Cc3ccco3)C2=O)c(C)c1	6.6	-2.6	58.7*	-0.9	0.7	16.2	12.5	/
CCCN(C(=O)c1nc2nc(C)cc(C)n2n1)c1c(N)n(Cc2ccccc2)c(=O)[nH]c1=O	1.5	0.7	19.7	2.9	0.2	23.0	/	/
Cc1cc(=O)oc2cc(OCC(=O)N3c4ccccc4NC(=O)C3(C)C)ccc12	-0.4	12.1	1.9	-3.0	-0.8	10.7	/	/
COc1ccc(C[C@H]2CN3C(=NC[C@H]3Cc3ccccc3)N2CCNC(=O)CCC2CCCCC2)cc1	12.2	8.6	37.4	9.3	0.9	5.2	/	/
CCOc1ccc(NC(=O)c2cc(OC)nc3ccccc23)cc1	4.1	25.4	62.9*	38.7	0.4	1.0	59.1*	71.4*
O=C(O)c1c2c(nc3ccccc13)/C(=C/c1ccc(O)cc1)CC2	0.1	1.4	61.7*	3.2	-7.1	-24.7	59.6*	105.6*
CCCOc1ccc(/C=N/Nc2cccc([N+](=O)[O-])c2)c(O)c1	37.6	31.5	76.7*	-65.4	-2.0	-47.1	-13.2	/
Cc1oc(-c2ccccc2)nc1C(=O)O	0.7	-8.5	77.0*	4.5	0.3	-10.6	-19.6	/
CCO[C@@H]1OC(C(=O)NC2CC2)=C[C@H](c2coc3ccccc3c2=O)[C@H]1CCCO	-1.6	-1.7	14.8	10.7	-0.4	-0.8	/	/
N#Cc1c(NCCN)nc(-c2ccccc2)c2c1CCCC2	4.6	5.1	58.3*	7.8	-0.3	9.7	20.0	/
SMILES	NTR1 ag	Beta cell apopt	Mdm2-MdmX inh	Jurkat NFkB inh	A1 inh	697 NFkB inh	Mdm2-MdmX conf	Full FLuc ctr
COc1cccc(COc2ccc3c(C)cc(=O)oc3c2)c1	0.7	6.3	-198.4	-128.0	-9.1	-158.8	/	/
COc1ccc(NC(=O)c2ccccn2)cc1OC	1.1	2.8	-9.3	-31.6	-2.1	-28.1	/	/
COC(=O)N1C(=O)[C@@](Cc2ccccc2)(c2ccccc2)N1C(=O)OC	14.1	-0.6	61.4*	5.7	1.3	22.1	50.2*	57.3*
COc1ccc(C(=O)CN2C(=O)c3ccccc3S2(=O)=O)cc1Br	0.8	-2.4	23.1	-7.3	1.3	15.2	/	/
Cn1ncc2c(Nc3ccc(Br)cc3)nc(Nc3ccc(Br)cc3)nc21	30.6	33.0	60.2*	15.9	0.2	-0.4	26.3	/
CC(=O)c1ccc(N2CCN(c3ncccn3)CC2)cc1	1.7	5.3	-21.0	-47.7	-0.5	-57.1	/	/
O=C(NC1CCCCCC1)C1CCC(=O)N(Cc2ccccc2F)C1 (centres undefined)	1.9	-3.0	-0.3	-3.0	0.9	6.2	/	/
c1ccc2c(NCCc3c[nH]c4ccccc34)c3ccccc3nc2c1	24.5	/	100.3*	-10.5	-0.4	-30.0	60.4*	54.9*
Cc1ccc(-c2n[nH]c(=S)n2/N=C/c2c(C)nn(-c3ccccc3)c2C)cc1	14.6	13.7	-20.3	7.1	0.7	3.8	/	/
Cn1c(Sc2ccc(Cl)cc2)c(C=O)c2ccccc21	4.8	-9.5	80.8*	6.0	-1.5	0.4	77.0*	56.9*
O=C(CCCN1C(=O)/C(=C/c2ccccc2)SC1=S)Nc1cccc(O)c1	0.8	-6.8	100.2*	3.5	0.3	17.0	93.0*	58.0*
COc1ccc(-c2nsc3c(N4CCCCC4)ncnc23)cc1	1.3	-4.7	66.1*	-3.4	-7.1	-217.3	70.2*	54.8*
CCCCCc1cc(=O)oc2c(C(CCN(CC)CC)c3ccc(N(C)C)cc3)c(OC)cc(OC)c12 (centres undefined)	36.4	4.7	90.1*	-4.5	-0.4	17.3	25.1	/
C/C(=N\NC(=O)c1ccc(Br)o1)c1cc2c(cc1NC(=O)CCC(=O)O)OCO2	0.1	-4.6	7.5	7.6	-0.3	10.3	/	/
O=C(/C=C/c1ccco1)NC(=S)Nc1cccc(-c2nc3ccccc3s2)c1	6.3	2.7	31.4	-17.7	-1.3	7.6	/	/
COc1cc(NC(=O)CSc2ncnc3c2cnn3Cc2ccccc2)cc(OC)c1	3.2	0.6	-9.1	-4.1	0.3	6.5	/	/

From PubChem
